Results filed as inconclusive are left out. Entries that show only a call come without a potency. Values without a mark were called inactive. Active and inactive are the calls of the source. The call rests on the fitted dose curve; in most records, active means well fitted inhibition curve with a large enough effect in the signal ratio in the repeat runs (not every such curve was filed as active); inconclusive means weak or mixed curves, or effect the other way; inactive means no such curve, though single readings can be large or run the other way; the % refers to the signal ratio.

Among the data in PubChem BioAssay (Tox21) are Potency and ratio activity, negative = inhibition values, retold here.

In the assay the target is Peroxisome proliferator-activated receptor delta (Homo sapiens) (UniProt Q03181). Nature of the assay: qHTS assay to identify small molecule antagonists of the peroxisome proliferator-activated receptor delta (PPARd) signaling pathway (AID 743215).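 Further: cells stimulated with agonist L165041 at 300 nM final during compound exposure.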 The note with it: HEK293H PPARd-UAS-bla, beta-lactamase FRET ratio, antagonist, 17 h; series mostly up to 62 µM. The text has this: U.S. Tox21 Program National Center for Advancing Translational Sciences [NCATS] NIH Chemical Genomics Center [NCGC] U.S. Environmental Protection Agency [EPA] National Institutes of Environmental Health Sciences [NIEHS] National Toxicology Program [NTP] U.S. Food and Drug Administration [FDA] Tox21 Assay Overview: The peroxisome proliferator-activated receptors (PPARs) are lipid-activated transcription factors of the nuclear receptor superfamily with three distinct subtypes namely PPAR alpha, PPAR delta (PPARd) and PPAR gamma. All these subtypes heterodimerizes with Retinoid X receptor (RXR) and have different physiological functions. […] To identify the compounds that inhibit PPAR-delta signaling, GeneBLAzer PPAR delta UAS-bla HEK293H cell line (Invitrogen, Carlsbad, CA, USA) containing a beta-lactamase reporter gene under the control of an Upstream Activator Sequence (UAS) was used to screen the Tox21 compound library.
Peroxisome proliferator-activated receptor delta (Homo sapiens), sequence (Q03181 whole entry, looked up): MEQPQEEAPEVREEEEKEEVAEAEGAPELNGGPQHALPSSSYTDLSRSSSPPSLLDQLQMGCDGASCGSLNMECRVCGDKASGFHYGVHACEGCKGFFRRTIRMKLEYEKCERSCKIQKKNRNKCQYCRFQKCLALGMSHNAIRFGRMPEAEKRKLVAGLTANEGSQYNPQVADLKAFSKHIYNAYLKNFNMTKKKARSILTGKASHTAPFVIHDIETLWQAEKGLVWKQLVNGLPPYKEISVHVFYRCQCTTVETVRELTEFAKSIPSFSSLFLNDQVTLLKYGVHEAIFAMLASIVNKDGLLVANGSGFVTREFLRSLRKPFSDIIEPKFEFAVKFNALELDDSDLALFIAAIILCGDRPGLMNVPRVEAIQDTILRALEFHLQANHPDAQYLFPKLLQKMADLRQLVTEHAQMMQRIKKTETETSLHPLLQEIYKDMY
Tox21 Assay Protocol Summary: PPARd-bla cells were dispensed at 3000 cells/5uL/well in 1536-well black wall/clear bottom plates using a Multidrop Combi (Thermo Fisher Scientific, Waltham, MA) dispenser. After the assay plates were incubated at 37 C and 5% CO2 for 5 h, 23 nL of compounds dissolved in DMSO, positive controls or DMSO only was transferred to the assay plate by a Pintool station (Kalypsys, San Diego, CA), followed by addition of 1ul L165041 (300 nM, final concentration in the wells). The assay plates were incubated at 37 C for 17 h, and then 1 uL of LiveBLAzerTM B/G FRET substrate was added using a Bioraptr Flying Reagent Dispenser (FRD) workstation (Beckman Coulter, Indianapolis, IN, USA). The assay plates were incubated at room temperature for 2 h and fluorescence intensity was measured by an Envision plate reader (PerkinElmer, Shelton, CT).
In general terms: qHTS replaces the single test concentration by a dilution series.
As to `O=C(O)CO`, the Potency result was “inactive”.

Turning to `C=CCOC(=O)COCCC(C)C`, the Potency entry was “inactive”. As for `O=C(Nc1ccc(C(=O)O)c(O)c1)c1ccccc1`, the Potency entry was “inactive”. The same measure, in the same setting: with `CCN(CC)CCOc1ccccc1C(=O)CCc1ccccc1` the entry was “inactive”; with `CCc1ccc(C)cc1`, “inactive”; with `Nc1ccc(S(=O)(=O)NCc2ccccc2)cc1`, “inactive”. In the case of `COc1ccc(N)c([N+](=O)[O-])c1`, the Potency result was “inactive”. In the case of `CC(C)C(O)C(C)(C)CO` (stereo not given), the Potency result is “inactive”. `Cc1ccc(N(CCO)CCO)cc1`: the Potency entry was “inactive”. Consider `CCC(Cl)CC(Cl)C(Cl)C(Cl)C(Cl)C(C)Cl` (stereo not given), for which the ratio activity, negative = inhibition is -24% [at 13.7 µM]. Consider `CCCCOC(=O)CCCCC(=O)OCCCC`, for which the Potency result was “inactive”. For the compound `O=C1OC[C@H](Cc2cccc(O)c2)[C@H]1Cc1cccc(O)c1`, the Potency result was “inactive”. Take `CCN(CC)CCOC(=O)C(c1ccccc1)c1ccccc1`: the Potency entry was “inactive”. Turning to `C=CC(=O)O`, the Potency entry is “inactive”. With `c1ccc2sc(SSc3nc4ccccc4s3)nc2c1`, the Potency entry was “inactive”. Still for that read-out and setting: under `O=[N+]([O-])c1ccc2ncccc2c1` stands “inactive”.

For the compound `CSSc1ccoc1C`, the Potency result is “inactive”. Take `CC(O)Cn1cnc2c1c(=O)n(C)c(=O)n2C` (stereo not given): the Potency result is “inactive”. Still for that read-out and setting: under `CCOC(=O)c1ccc(NC(=O)CN2CCCCC2)cc1` stands “inactive”; under `CCSC(=O)N(CC)CC`, “inactive”. The same measure, in the same setting: under `Nc1ccc(N=Nc2ccc(N)cc2)cc1` stands “inactive”; under `Cc1cc([N+](=O)[O-])ccc1N`, “inactive”; under `CC(=O)NCCO`, “inactive”. On the same count and under the same terms, with `CC(CCc1ccc(O)cc1)NCCc1ccc(O)c(O)c1` (stereo not given) the entry was “inactive”. On to `CC(=O)NNC(C)=O`, for which the Potency entry is “inactive”. As for `O=c1[nH][nH]c(=O)c2cc([N+](=O)[O-])ccc12`, the Potency result is “inactive”.

Turning to `CC(C)COC(=O)COc1cc(Cl)c(Cl)cc1Cl`, the Potency result is “inactive”. Same read-out and setting: with `O=NN(CCCl)C(=O)NCCCl` the entry was “inactive”.

As for `COC(=O)CC(C(C)=O)C(=O)OC` (stereo not given), the Potency entry is “inactive”.

As to `O=c1[nH]c2cc(C(F)(F)F)c(N3CCOCC3)cc2n(CP(=O)(O)O)c1=O`, the Potency result was “inactive”. Take `CC(CO)(CO)C(=O)O`: the Potency entry was “inactive”. On to `CC1CCCO1` (stereo not given), for which the Potency result is “inactive”.

In the case of `CC(C)c1ccc(C#N)cc1`, the Potency entry is “inactive”. On to `COC(=O)c1sccc1S(N)(=O)=O`, for which the Potency entry was “inactive”.

`O=C1OC(=O)c2c(Br)c(Br)c(Br)c(Br)c21`: the Potency entry is “inactive”. In the case of `Nc1ccc(NC(=O)c2ccc(N)cc2)cc1`, the Potency result is “inactive”. Turning to `CCCCC(CC)COS(=O)(=O)O` (stereo not given), the Potency result is “inactive”. As for `CCCCCCCCCCCCCOC(=O)CCSCCC(=O)OCCCCCCCCCCCCC`, the Potency result is “inactive”.

`CC(=O)N[C@@H](Cc1ccc(O)cc1)C(=O)O`: the Potency result was “inactive”.

For `Cc1ccc(Cl)cc1N`, the Potency result was “inactive”.
